# ± gives the standard deviation of the averaged measurements. Over roughly 25,000 sequences, “ln(normalized median fluorescence intensity)” has its median near 10; the highest 2% begin near 12. The list comes from a sample in which the highest values are over-represented; it also holds similar and randomly drawn sequences.
# Test system: PfAP2-G AP2 domain (GST-tagged)
# Experiment: gcPBM binding intensity (ln(normalized median fluorescence intensity)); higher = stronger DNA binding
# In short: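 Binding intensity values are the highest Masliner-normalised natural-log median intensity among replicate spots of either probe orientation. The binding step lasted 1 h in 1× PBS with 1% milk, 0.2 mg/ml BSA, 0.5% salmon testes DNA and 0.03% Triton X-100, using GST-tagged P. falciparum DNA-binding domains expressed in E. coli on an Agilent 4 × 180k array of primer-extended double-stranded 36-bp intergenic genomic probes plus negative controls. Alexa488 anti-GST antibody and a 488 nm scan detected bound protein.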
row,Sequence,gcPBM binding intensity (ln)
1,ATGACTTACATATATAGTACTTTGTTTTGGAGTTGC [XGTACX_site94],10.8 ± 0.45
2,TATTATATATATAGGTGTACGCATTTGTCCTTTATA [XGTACX_site1385],11.7 ± 1.1
3,CATATTAATATTATGGGTACATATAAATTTACATTC [XGTACX_site687],11.4 ± 0.83
4,TTGTTAATATGATAAAAGAGGAATATTCTCTTCCTA [GTGCAC_negctrl_site659],9.48 ± 0.14
5,AATAGGGTCATTCAAAAAAAAAAAAAATAATAATAC [CACACA_negctrl_site644],10.1 ± 0.29
6,TTCAAAGGGAAATTAACACACACATATATATATATA [CACACA_site8777],10.2 ± 0.67
7,TTATTTTCAAAATGTTGTACACACAAAAAAAAAAAA [XGTACX_site3151],11.4 ± 0.93
8,AAAAGAAAAAAAAGTACACACATGTATATTAAGCGT [CACACA_site5402],11.5 ± 0.83
9,ACCCAAGAGAAAAGAGAAAGAAATATGTGTATATTG [GTGCAC_negctrl_site214],9.92 ± 0.042
10,AGATAAAATAAATACACACACATAAATACGTACAAA [CACACA_site4739],11.7 ± 0.74
11,AATATATACATATATGTACACACATTACAGATGTAC [CACACA_site8227],11.5 ± 0.73
12,ATTCTGAATGTTATGCGTACATATTAATCCTATTTA [XGTACX_site1216],11.5 ± 0.93
13,TTTGTAATAAACTACTTTTTTTTTTTTTTTTTTTTT [CACACA_negctrl_site571],10.9 ± 0.35
14,AAAACTATATTAATGTGTACACATCAAAATATTAAT [XGTACX_site6767],11.6 ± 0.84
15,TTATATATATGACTTTGTACATATACATATTTTTTA [XGTACX_site4669],10.7 ± 0.54
16,TAAAGGTAGATATATTGTACATACACACCTATATAA [XGTACX_site6865],10.9 ± 0.45
17,AAAACAAACATTACACGTACAAAACAAGTTATAGAC [XGTACX_site6320],11.4 ± 0.74
18,ATAATAATATGTGGGTGTACATATACACATATATAT [XGTACX_site4356],11.3 ± 0.71
19,AATTTACACGTACGTGTACACACAAAAATATGTTTT [CACACA_site8242],11.8 ± 1
20,ATAAATATTTACAAAAGTACACATAACTTTAGATAT [XGTACX_site1685],11.4 ± 0.9
21,AATTAACCGTGACACACACACATATAAATATAAATA [CACACA_site7790],10.3 ± 0.47
22,TACATACACAAATACACACACAAATACATACACAAA [CACACA_site704],10.2 ± 0.41

row,Sequence,gcPBM binding intensity (ln)
1,TTTTTTTAAAATATGAGTACATAATATTGTAAAAAT [XGTACX_site6536],11.4 ± 0.9
2,TAAAAAAAATACAAAAGTACACAAAATTATACGTTA [XGTACX_site4656],11.5 ± 0.96
3,ACTATTTTCTTCAAAACATGCACCACATAAACATAA [TGCATGCA_site200],10.6 ± 0.51
4,ACGTTTTTGAGTAGTACACACACAATAAGGATGGAT [CACACA_site9044],11.5 ± 0.97
5,ATATACATATAGGATGCACACATAATTCAAATACAA [CACACA_site8120],10.1 ± 0.22
6,TTTATTTATATTTATACACACAAACATAATACTACT [CACACA_site7039],10.3 ± 0.28
7,TTACCTCTTTGAAATATACACACTAAACATATCAAC [CACACA_site2455],10.1 ± 0.13
8,AAGGTATAATATATTTGTACATATACATTTTTGAAT [XGTACX_site6493],10.9 ± 0.61
9,ATTTCTAGTTTAAGATGTACTTTAATAAAAATTATT [XGTACX_site4820],11 ± 0.77
10,AGTTTATATTATTAAAGTACATATATATATTCTTAA [XGTACX_site3164],11.1 ± 0.76
11,ATATATATATATATATGTACACATATATGTGTTTGT [XGTACX_site62],11.4 ± 0.88
12,CACATATATACACATACACACACACCCATACACCCA [CACACA_site8505],10.5 ± 0.39
13,ATATATATCGGACACACACACATGTTTTAAAACTAT [CACACA_site4218],10.9 ± 0.64
14,ACATATGACTATAATACACACTTGTATTATTAATAT [CACACA_site6951],9.98 ± 0.13
15,ATATAAAACAACGGGTGTACAAAAAAATAAATAATA [XGTACX_site4094],11.3 ± 0.76
16,TGTGTAGCTAGGGGGTTGCTAATTTTTGTTTTGACC [CACACA_negctrl_site634],10.9 ± 0.57
17,AATAAAAAACTACAATATACAAAATTATTAAATCAA [GTGCAC_negctrl_site703],9.56 ± 0.35
18,ATATTATACCCGTGTACACATTATAACCATATATAA [CACACA_site5933],11.7 ± 0.82
19,TGTTTTGTTTTTTGGGGTACATGTTTTGTATTATAT [XGTACX_site7997],11.6 ± 0.78
20,ATATGACGTAGTGGTGTACACACATGGTACCTTTAT [CACACA_site8436],11.9 ± 1.1
21,TAATTTATAAATATAATATTTATGTATATGATGTTT [CACACA_negctrl_site464],9.795 ± 0.078
22,AAAAAAAAAAAAATACGTACACAAAAAATTGCAAAG [XGTACX_site5663],11.6 ± 0.81

row,Sequence,gcPBM binding intensity (ln)
1,TCCTCTTTTATTTTTACACACGCGTAAACATATATA [CACACA_site667],10.5 ± 0.4
2,ACAGTATCTGGTAGCTGTACGAGTCGTAGAGAGTAG [XGTACX_site2041],11.2 ± 0.71
3,AACAGATAAAAGGGTACACACATATATACAAGTACA [CACACA_site7959],11.7 ± 0.83
4,AAAAAATGCGACATGTGTACACATATATATATATAT [XGTACX_site1679],11.8 ± 0.99
5,TATACGCATATTTTTACACACATATTTTTTCATATA [CACACA_site2546],10.02 ± 0.049
6,AGGTCTATATAATAAGTGCATTTTTTTTTTTTTTTT [GTGCAC_site9664],10.2 ± 0.26
7,ATGGACAAGTTAAACGCACACAAATATATACACCCA [CACACA_site8478],10.6 ± 0.39
8,GATTATTATTATAAGGGTACAAATATTTAATAAAAA [XGTACX_site7144],11 ± 0.57
9,ATAAGCTCATGCAGGTGTACACAAAAAGAAAAAAAA [XGTACX_site2433],11.6 ± 0.81
10,CAACACTTTCAAAAATGTACGTACAAATGTATTTTA [XGTACX_site6713],11.7 ± 0.76
11,CATATTAGGACAAAGTGTACATATATATATATATAT [XGTACX_site1172],11.4 ± 0.86
12,AATGTTAAAAATGAAAGTACATGGAATTTATTATTT [XGTACX_site4095],11 ± 0.56
13,ATAACTTTTGCGCGTACACACATTTATCCTCTTTAT [CACACA_site209],11.7 ± 0.96
14,TATATAATGGTAAAAACACACAAATATGAAGATGTT [CACACA_site722],9.87 ± 0.16
15,TTTTCTCAATTTTGGTGTACTTTTTTCTTAACACAT [XGTACX_site8918],11.7 ± 1
16,ATATATACATATGGGTGTACATATGCACATATATAT [XGTACX_site8437],11.3 ± 0.71
17,TGTTTATTTTTAAAAAGTACATATTTAAAAAACTTC [XGTACX_site271],11.4 ± 1
18,TACATTGTATACATATGTACACATATATATATATAT [XGTACX_site6174],11.5 ± 0.71
19,TATATATTATACACGTGTACACATTATAACAATATA [XGTACX_site7799],11.7 ± 0.77
20,TGTACAAATATGTACACACACACATATATATATATA [CACACA_site584],11.4 ± 0.91
21,TCATGTAGTAAAAACTGTACAAATTATTTATCATGT [XGTACX_site1727],11 ± 0.64
22,TTTATTAATTTATAGTGTACATATTAATAATATATT [XGTACX_site7949],11.3 ± 0.68

row,Sequence,gcPBM binding intensity (ln)
1,AAATAATATATATACACACACACATATATATATACA [CACACA_site554],10.03 ± 0.028
2,TAATTTTCATAATTTTGTACTTAACGTTTTACCTTG [XGTACX_site8048],10.9 ± 0.5
3,AATAATAAATTATGGTGTACGCATTTGTATATATAC [XGTACX_site5417],11.7 ± 0.98
4,TATAAATATATTTATACACACATTAGTGTATACATG [CACACA_site7397],10.2 ± 0.11
5,TAAACATATAAAAAGGGTACACATTAAACATAGTAT [XGTACX_site7096],11.3 ± 0.79
6,TAAAAATATTTTCATTGTACATATATATAAATATAT [XGTACX_site1123],10.9 ± 0.61
7,AAAAGAATTTGAAGTCGTACAATATCTATTATATGA [XGTACX_site8275],11.2 ± 0.78
8,AAAAAAAAAAAAAGTACACACTTTTGCGTACATGTA [CACACA_site7449],12 ± 0.98
9,AGAAAATTAAAAAGAACACACAAATATATATATAAT [CACACA_site5896],10.045 ± 0.007
10,ATATTATAAATATAATGTACGTTTTAATTTCATGTT [XGTACX_site3557],11.2 ± 0.79
11,TAATATATTTATAAGTGTACACATTATATAAATCCC [XGTACX_site8875],11.7 ± 0.74
12,AATAATAGAAAAAGGTGTACTTATAAACATATACAC [XGTACX_site6921],11.5 ± 0.83
13,AAAAAAAAAAAAAGTACACACTTTTGCGTACAAGTA [CACACA_site5672],11.9 ± 0.83
14,TACATATTTTTTATATGTACATATTTTTTATGTGTA [XGTACX_site442],11.4 ± 0.77
15,TACATAATAATAAGGCGTACATAAAAATTAAAAATT [XGTACX_site8769],11.4 ± 1
16,ATGTTTGATGCTACACGTACACACCTTGCAAATATT [XGTACX_site1644],11.6 ± 1
17,AACGATATATGTACTACACACATTATGTCATCCTAT [CACACA_site2464],11.5 ± 0.83
18,AAAAAAAAAAAAAAAGTACACACTTTTGCGTACATG [CACACA_site3097],12.3 ± 1.4
19,ATCTTTCGAACATGTACACACAGAAAAAAAAAAAAA [CACACA_site5393],11.3 ± 1
20,AACAGATAAAAGGGTACACACATATATACCTGTACA [CACACA_site4285],11.7 ± 0.99
21,TATATATTATTTAAAACACACAAAAAAAAAAATTAT [CACACA_site89],9.895 ± 0.021
22,GATATATGTATAATAACGCACACTACAAAAATAAAA [CACACA_site2100],10.3 ± 0.33

# Reference: the supplement of paper PMC11417369
